Test results published in PubChem BioAssay (EPA / NIEHS).
Calls of active or inactive are those of the source. How the source made its calls: active means hit-call score of the fitted dose curve at least 0.9, where 1 is the maximum; inactive means score below 0.9.

Key:
[1] = read-out: Interferon-gamma inducible Protein 10 (IP10), CXCL10 (gene 3627); assay: BSK_hDFCGF_IP10: BioMAP Diversity Plus: hDFCGF Assay for Interferon-gamma inducible Protein 10 (IP10) Biomarker Activity (AID 2283053); settings: primary human foreskin fibroblasts; actives raise or lower the signal
How it was run: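 IP-10 levels, quantified by ELISA, are taken from human foreskin fibroblast cultures 24 h after chemical treatment, with DMSO serving as negative control and baseline for bidirectional analysis.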

[2] = read-out: Urokinase-type plasminogen activator receptor (uPAR), PLAUR (gene 5329); assay: BSK_CASM3C_uPAR: BioMAP Diversity Plus: CASM3C Assay for Urokinase-type plasminogen activator receptor (uPAR) Biomarker Activity (AID 2283054); settings: primary human coronary artery smooth muscle cells; actives raise or lower the signal;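 further: cell-surface uPAR protein level quantified by ELISA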
[3] = read-out: Vascular cell adhesion molecule 1 (VCAM1), VCAM1 (gene 7412); assay: BSK_CASM3C_VCAM1: BioMAP Diversity Plus: CASM3C Assay for Vascular cell adhesion molecule 1 (VCAM1) Biomarker Activity (AID 2283055); settings: primary human coronary artery smooth muscle cells; actives raise or lower the signal;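 further: VCAM-1 protein level quantified by ELISA on the cells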
[4] = read-out: Collagen III, COL3A1 (gene 1281); assay: BSK_hDFCGF_CollagenIII: BioMAP Diversity Plus: hDFCGF Assay for Collagen III Biomarker Activity (AID 2283056); settings: primary human foreskin fibroblasts; actives raise or lower the signal
How it was run: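 ELISA readout of Collagen III in human dermal (foreskin) fibroblasts, taken 24 h post-treatment. Gain or loss relative to DMSO vehicle fitted in both directions.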

[5] = read-out: Epidermal growth factor receptor (EGFR), EGFR (gene 1956); assay: BSK_hDFCGF_EGFR: BioMAP Diversity Plus: hDFCGF Assay for Epidermal growth factor receptor (EGFR) Biomarker Activity (AID 2283057); settings: primary human foreskin fibroblasts; actives raise or lower the signal
How it was run: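 Measured by ELISA: EGFR levels on primary human foreskin fibroblasts 24 h after chemical treatment, analysed relative to DMSO with bidirectional fitting.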

[6] = read-out: Interleukin-8 (IL8), CXCL8 (gene 3576); assay: BSK_hDFCGF_IL8: BioMAP Diversity Plus: hDFCGF Assay for Interleukin-8 (IL8) Biomarker Activity (AID 2283058); settings: primary human foreskin fibroblasts; actives raise or lower the signal
How it was run: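 IL-8 levels read by ELISA at 24 hours after dosing human skin fibroblast cultures. Parallel SRB staining assessed overt cytotoxicity, and gain or loss of signal was fitted against DMSO control.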

[7] = BSK_hDFCGF_SRB: Viability Assessment in the BioMAP Diversity Plus: hDFCGF Assay (AID 2283061); settings: primary human foreskin fibroblasts;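 further: cells exposed to compound for 24 h before the read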
How it was run: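 Viability was read as total protein: after 10% TCA fixation, wells were stained with 0.1% sulforhodamine B and read at 560 nm. Primary human foreskin fibroblasts were dosed for 24 h, with bidirectional fitting versus DMSO.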

[8] = read-out: TIMP metallopeptidase inhibitor 1 (TIMP1), TIMP1 (gene 7076); assay: BSK_hDFCGF_TIMP1: BioMAP Diversity Plus: hDFCGF Assay for TIMP metallopeptidase inhibitor 1 (TIMP1) Biomarker Activity (AID 2283062); settings: primary human foreskin fibroblasts; actives raise or lower the signal
How it was run: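 TIMP-1 measured by ELISA 24 h after chemical dosing of primary human skin fibroblasts, with gain or loss fitted relative to DMSO. Parallel SRB staining (560 nm) monitored overt cytotoxicity.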

[9] = read-out: Monokine induced gamma interferon (MIG), CXCL9 (gene 4283); assay: BSK_hDFCGF_MIG: BioMAP Diversity Plus: hDFCGF Assay for Monokine induced gamma interferon (MIG) Biomarker Activity (AID 2283063); settings: primary human foreskin fibroblasts; actives raise or lower the signal
How it was run: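 Human primary foreskin fibroblasts in the hDFCGF system, exposed to test chemical for 24 h; MIG measured by ELISA. Bidirectional curve fitting against DMSO negative control as activity baseline.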

[10] = read-out: Vascular cell adhesion molecule 1 (VCAM1), VCAM1 (gene 7412); assay: BSK_hDFCGF_VCAM1: BioMAP Diversity Plus: hDFCGF Assay for Vascular cell adhesion molecule 1 (VCAM1) Biomarker Activity (AID 2283065); settings: primary human foreskin fibroblasts; actives raise or lower the signal;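 on AC50: VCAM-1 protein level quantified by ELISA after 24 h chemical exposure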
How it was run: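 ELISA readout of VCAM-1 on human dermal fibroblast primary cultures, 24 h after chemical exposure. Gain or loss of signal fitted in both directions against DMSO baseline.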

[11] = read-out: Intercellular Adhesion Molecule 1 (ICAM1), ICAM1 (gene 3383); assay: BSK_KF3CT_ICAM1: BioMAP Diversity Plus: KF3CT Assay for Intercellular Adhesion Molecule 1 (ICAM1) Biomarker Activity (AID 2283067); settings: primary human keratinocytes with fibroblasts; actives raise or lower the signal
How it was run: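 Cell-surface ICAM-1 was measured by ELISA 24 h after dosing primary human skin keratinocytes co-cultured with fibroblasts. Parallel SRB staining tracked overt cytotoxicity. Gain or loss of signal was fitted relative to DMSO.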

[12] = read-out: Interferon-gamma inducible Protein 10 (IP10), CXCL10 (gene 3627); assay: BSK_KF3CT_IP10: BioMAP Diversity Plus: KF3CT Assay for Interferon-gamma inducible Protein 10 (IP10) Biomarker Activity (AID 2283068); settings: primary human keratinocytes with fibroblasts; actives raise or lower the signal
How it was run: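 Signal is secreted/surface IP-10 by ELISA in a human primary skin co-culture of keratinocytes and foreskin fibroblasts, taken 24 h post-dosing; DMSO served as negative control.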

[13] = BSK_KF3CT_SRB: Viability Assessment in the BioMAP Diversity Plus: KF3CT Assay (AID 2283069); settings: primary human keratinocytes with fibroblasts;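 further: total protein by sulforhodamine B staining as a cytotoxicity measure; read 24 h after compound addition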
How it was run: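 Human keratinocyte and foreskin fibroblast co-culture exposed to chemical for 24 h. Total protein measured in parallel cultures by 0.1% sulforhodamine B staining after 10% TCA fixation, read at 560 nm; bidirectional fit relative to DMSO.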

[14] = read-out: TIMP metallopeptidase inhibitor 2 (TIMP2), TIMP2 (gene 7077); assay: BSK_KF3CT_TIMP2: BioMAP Diversity Plus: KF3CT Assay for TIMP metallopeptidase inhibitor 2 (TIMP2) Biomarker Activity (AID 2283071); settings: primary human keratinocytes with fibroblasts; actives raise or lower the signal
How it was run: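 Keratinocyte–fibroblast co-culture, 24 h exposure; TIMP-2 ELISA, DMSO-normalised bidirectional fit. Parallel SRB (0.1%, TCA-fixed, 560 nm) total-protein staining gauges cytotoxicity.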

[15] = read-out: Transforming growth factor beta 1 (TGFb1), TGFB1 (gene 7040); assay: BSK_KF3CT_TGFb1: BioMAP Diversity Plus: KF3CT Assay for Transforming growth factor beta 1 (TGFb1) Biomarker Activity (AID 2283072); settings: primary human keratinocytes with fibroblasts; actives raise or lower the signal
How it was run: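 Signal changes in either direction, relative to DMSO, define activity here. TGF-b1 is read by ELISA from a human keratinocyte-fibroblast co-culture 24 h post-dose.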

[16] = read-out: Matrix Metallopeptidase 1 (MMP1), MMP1 (gene 4312); assay: BSK_hDFCGF_MMP1: BioMAP Diversity Plus: hDFCGF Assay for Matrix Metallopeptidase 1 (MMP1) Biomarker Activity (AID 2283064); settings: primary human foreskin fibroblasts; actives raise or lower the signal
How it was run: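 Primary human foreskin fibroblasts exposed to chemicals for 24 h; MMP1 measured by ELISA. Cytotoxicity tracked by SRB staining in parallel cultures; bidirectional fit relative to DMSO.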

[17] = read-out: Plasminogen activator inhibitor-1 (PAI1), SERPINE1 (gene 5054); assay: BSK_hDFCGF_PAI1: BioMAP Diversity Plus: hDFCGF Assay for Plasminogen activator inhibitor-1 (PAI1) Biomarker Activity (AID 2283066); settings: primary human foreskin fibroblasts; actives raise or lower the signal
How it was run: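 PAI-1 levels, determined by ELISA, served as the endpoint in human foreskin fibroblast cultures exposed to compound for 24 h, with DMSO as baseline.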

[18] = BSK_hDFCGF_Proliferation: Cell Proliferation Assessment in the BioMAP Diversity Plus: hDFCGF Assay (AID 2283059); settings: primary human foreskin fibroblasts;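 further: curves fitted for both rise and fall of signal versus DMSO baseline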
How it was run: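 This proliferation readout used SRB total-protein staining of human foreskin fibroblasts […], normalized to DMSO with bidirectional curve fitting.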

[19] = read-out: Interleukin-1 alpha (IL1a), IL1A (gene 3552); assay: BSK_KF3CT_IL1a: BioMAP Diversity Plus: KF3CT Assay for Interleukin-1 alpha (IL1a) Biomarker Activity (AID 2283070); settings: primary human keratinocytes with fibroblasts; actives raise or lower the signal
How it was run: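 Primary human keratinocyte plus foreskin fibroblast co-culture, dosed and measured at 24 h in 96-well plates. IL-1a level quantified by ELISA; bidirectional fit relative to DMSO.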

[20] = read-out: Macrophage colony-stimulating factor (MCSF), CSF1 (gene 1435); assay: BSK_hDFCGF_MCSF: BioMAP Diversity Plus: hDFCGF Assay for Macrophage colony-stimulating factor (MCSF) Biomarker Activity (AID 2283060); settings: primary human foreskin fibroblasts; actives raise or lower the signal
How it was run: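 M-CSF levels read by ELISA at 24 h post-dosing in human skin fibroblasts. Parallel cultures stained with SRB assessed cytotoxicity at the same time point; response fitted in both directions against the DMSO baseline.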

Measured: AC50

C=CCCCCCCCCCCCC
not listed: [16] | [17] | [18] | [19] | [20]
inactive: all other assays above

N[C@@H](Cc1c[nH]c2ccccc12)C(=O)O
not listed: [8] | [18] | [19] | [20]
inactive: all other assays above

CN(C)CCCN1c2ccccc2Sc2ccc(Cl)cc21
active: [1] 26.1 µM | [2] 20 µM | [6] 31.4 µM | [18] 16.6 µM | [7] 31.9 µM | [9] 31.1 µM | [16] 31.5 µM | [10] 24.7 µM | [11] 35.4 µM | [12] 30.8 µM | [13] 31.6 µM | [19] 31 µM | [15] 33.2 µM
inactive: [3] | [14]

Cc1c(C)c2c(c(C)c1O)CCC(C)(COc1ccc(CC3SC(=O)NC3=O)cc1)O2 (stereo not given)
inactive: [2] | [3]
active: [1] 9.98 µM | [4] 12 µM | [5] 8.04 µM | [6] 27.8 µM | [7] 19.2 µM | [9] 20 µM | [16] 24.8 µM | [10] 11.8 µM | [11] 14.1 µM | [12] 11.3 µM | [13] 13.8 µM | [14] 20 µM | [15] 20.9 µM

CC(=O)S[C@H](C(=O)N[C@H]1Cc2ccccc2[C@H]2CCC[C@@H](C(=O)O)N2C1=O)C(C)C
not listed: [18] | [20]
inactive: all other assays above

Cn1cnc2c1c(=O)[nH]c(=O)n2C
not listed: [8] | [18]
inactive: all other assays above

Cc1cc(SC2=C(O)C[C@@](CCc3ccc(N)cc3)(C(C)C)OC2=O)c(C(C)(C)C)cc1CO
not listed: [16] | [17] | [18]
inactive: all other assays above

S=c1[nH]c2ccccc2s1
active: [4] 6.58 µM
not listed: [8] | [17] | [18] | [20]
inactive: all other assays above

Nc1nc(=S)c2[nH]cnc2[nH]1
active: [4] 26.1 µM
not listed: [10] | [16] | [18] | [20]
inactive: all other assays above

OCC(O)CO
not listed: [16] | [17] | [18] | [19]
inactive: all other assays above

COc1ccc(OC(F)(F)F)cc1CN[C@H]1CCCN[C@H]1c1ccccc1
not listed: [8] | [17] | [18] | [19] | [20]
inactive: all other assays above

O=C(O)c1cccnc1
not listed: [8] | [16] | [17] | [18]
inactive: all other assays above

CCCCC(CC)COP(=O)(OCC(CC)CCCC)OCC(CC)CCCC (stereo not given)
not listed: [8] | [18]
inactive: all other assays above

CC1=C(C)S(=O)(=O)CCS1(=O)=O
not listed: [8] | [16] | [17] | [18] | [20]
inactive: all other assays above

O=NO
not listed: [8] | [18] | [20]
inactive: all other assays above

C/C=C/C=C/C(=O)O
not listed: [16] | [17] | [18]
inactive: all other assays above
